The values that follow come from paper PMC7862700, “An all-to-all approach to the identification of sequence-specific readers for epigenetic DNA modifications on cytosine”.

Holding throughout (test): DAPPL (digital affinity profiling via proximity ligation, sequencing); 10 mM Tris-HCl pH 7.5, 50 mM NaCl, 1 mM DTT, 4% glycerol, room temperature, 30 min; GST-TFs on glutathione beads, 16-mer random dsDNA library, 0.1% formaldehyde crosslink after washing; high values mean tight binding
In one experiment the target is T1, FLI1 (Homo sapiens, UniProt Q01543 1-452).
T1 sequence: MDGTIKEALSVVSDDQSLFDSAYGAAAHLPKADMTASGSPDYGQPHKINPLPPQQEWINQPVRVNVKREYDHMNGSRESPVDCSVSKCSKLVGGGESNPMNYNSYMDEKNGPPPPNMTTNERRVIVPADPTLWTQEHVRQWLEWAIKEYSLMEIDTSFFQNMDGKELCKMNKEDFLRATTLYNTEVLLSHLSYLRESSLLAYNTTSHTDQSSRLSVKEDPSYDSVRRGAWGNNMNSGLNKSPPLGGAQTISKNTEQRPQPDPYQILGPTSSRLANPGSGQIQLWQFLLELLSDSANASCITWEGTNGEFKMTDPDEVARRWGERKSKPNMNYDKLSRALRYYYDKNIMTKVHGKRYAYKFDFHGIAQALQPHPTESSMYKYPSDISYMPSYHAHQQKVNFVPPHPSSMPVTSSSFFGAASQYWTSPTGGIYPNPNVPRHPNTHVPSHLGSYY
Particulars: protein: recombinant; tags: N-terminal GST; dsDNA, one strand shown. A digest of the protocol:
(§1)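 Yeast served to express human transcription factors as GST fusions, which were then captured on glutathione beads and labelled with DNA barcodes. Pooled with a tag-only sample, they were incubated with 200 nmole of a 16-mer random double-stranded DNA library for 30 min at room temperature in Tris/NaCl/DTT/glycerol buffer, washed, crosslinked with 0.1% formaldehyde, ligated by proximity, amplified by PCR and sequenced. Dividing each hexamer's read frequency for a factor by its frequency for the tag-only sample gives the binding signal.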

In the next experiment the target is T2, ELK1 (Homo sapiens, UniProt P19419 1-428).
T2 sequence: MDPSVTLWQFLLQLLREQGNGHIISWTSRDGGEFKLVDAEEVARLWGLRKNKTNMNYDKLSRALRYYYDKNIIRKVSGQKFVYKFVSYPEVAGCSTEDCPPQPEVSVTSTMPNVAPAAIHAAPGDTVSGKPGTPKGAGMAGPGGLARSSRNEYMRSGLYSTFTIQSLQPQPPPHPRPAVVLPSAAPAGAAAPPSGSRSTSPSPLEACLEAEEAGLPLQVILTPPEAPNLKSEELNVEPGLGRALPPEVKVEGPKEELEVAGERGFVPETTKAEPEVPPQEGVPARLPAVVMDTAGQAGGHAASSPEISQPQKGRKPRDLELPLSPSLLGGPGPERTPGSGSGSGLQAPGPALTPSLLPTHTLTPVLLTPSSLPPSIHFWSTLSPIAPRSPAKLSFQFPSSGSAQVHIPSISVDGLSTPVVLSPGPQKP
Particulars: protein: recombinant; tags: N-terminal GST; dsDNA, one strand shown. In a few lines:
as §1

The target of a further experiment is T3, GABPA (Homo sapiens, UniProt Q06546 1-454).
T3 sequence: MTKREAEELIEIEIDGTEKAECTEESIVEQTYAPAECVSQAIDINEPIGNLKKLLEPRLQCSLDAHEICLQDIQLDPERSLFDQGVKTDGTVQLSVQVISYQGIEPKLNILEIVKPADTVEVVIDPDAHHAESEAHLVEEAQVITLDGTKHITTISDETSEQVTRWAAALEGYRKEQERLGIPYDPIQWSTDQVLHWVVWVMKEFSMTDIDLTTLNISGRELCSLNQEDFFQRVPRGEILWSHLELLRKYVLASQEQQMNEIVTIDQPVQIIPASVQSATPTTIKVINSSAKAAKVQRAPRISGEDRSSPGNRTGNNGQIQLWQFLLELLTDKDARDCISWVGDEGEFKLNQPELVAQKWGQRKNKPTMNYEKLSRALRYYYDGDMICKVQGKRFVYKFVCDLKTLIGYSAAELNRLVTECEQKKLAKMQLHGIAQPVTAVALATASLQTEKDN
The note with it: protein: recombinant; tags: N-terminal GST; dsDNA, one strand shown. In a few lines:
as §1

In the next experiment the target is T4, ERG (Homo sapiens, UniProt P11308 1-479).
T4 sequence: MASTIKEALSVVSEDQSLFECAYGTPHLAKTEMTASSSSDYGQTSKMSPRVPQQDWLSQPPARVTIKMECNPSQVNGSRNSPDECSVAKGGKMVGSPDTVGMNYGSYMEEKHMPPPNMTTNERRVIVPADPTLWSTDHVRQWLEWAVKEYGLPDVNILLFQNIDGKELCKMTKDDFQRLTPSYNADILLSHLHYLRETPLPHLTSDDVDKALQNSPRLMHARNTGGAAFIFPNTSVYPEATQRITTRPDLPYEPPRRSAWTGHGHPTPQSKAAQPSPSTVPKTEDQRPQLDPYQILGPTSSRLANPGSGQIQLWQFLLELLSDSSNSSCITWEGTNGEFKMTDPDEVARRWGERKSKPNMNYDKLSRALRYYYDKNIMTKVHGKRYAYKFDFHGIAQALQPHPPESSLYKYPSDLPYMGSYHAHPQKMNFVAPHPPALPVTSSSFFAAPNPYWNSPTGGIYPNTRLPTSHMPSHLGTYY
The note with it: protein: recombinant; tags: N-terminal GST; dsDNA, one strand shown. A digest of the protocol:
as §1

The next experiment addresses ELF1 (Homo sapiens, UniProt P32519 1-619). The note with it: protein: recombinant; tags: N-terminal GST; dsDNA, one strand shown. In a few lines:
as §1

The target of another experiment is T5, EHF (Homo sapiens, UniProt Q9NZC4 1-300).
T5 sequence: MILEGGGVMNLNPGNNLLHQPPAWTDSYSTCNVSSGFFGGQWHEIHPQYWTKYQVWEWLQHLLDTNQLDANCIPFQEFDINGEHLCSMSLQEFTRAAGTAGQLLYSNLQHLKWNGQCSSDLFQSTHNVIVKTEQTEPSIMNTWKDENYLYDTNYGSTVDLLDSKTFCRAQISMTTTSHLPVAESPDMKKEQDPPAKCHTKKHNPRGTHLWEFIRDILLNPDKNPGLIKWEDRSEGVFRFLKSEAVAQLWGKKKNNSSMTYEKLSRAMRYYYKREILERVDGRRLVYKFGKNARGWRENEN
The note with it: protein: recombinant; tags: N-terminal GST; dsDNA, one strand shown. A digest of the protocol: as §1

Another experiment deals with SPI1 (Homo sapiens, UniProt P17947 1-270). The note with it: protein: recombinant; tags: N-terminal GST; dsDNA, one strand shown. In a few lines: as §1
The next experiment deals with SPIB (Homo sapiens, UniProt Q01892 1-262). Particulars: protein: recombinant; tags: N-terminal GST; dsDNA, one strand shown. A digest of the protocol: as §1
The next experiment concerns the target T6, ELK3 (Homo sapiens, UniProt P41970 1-407).
T6 sequence: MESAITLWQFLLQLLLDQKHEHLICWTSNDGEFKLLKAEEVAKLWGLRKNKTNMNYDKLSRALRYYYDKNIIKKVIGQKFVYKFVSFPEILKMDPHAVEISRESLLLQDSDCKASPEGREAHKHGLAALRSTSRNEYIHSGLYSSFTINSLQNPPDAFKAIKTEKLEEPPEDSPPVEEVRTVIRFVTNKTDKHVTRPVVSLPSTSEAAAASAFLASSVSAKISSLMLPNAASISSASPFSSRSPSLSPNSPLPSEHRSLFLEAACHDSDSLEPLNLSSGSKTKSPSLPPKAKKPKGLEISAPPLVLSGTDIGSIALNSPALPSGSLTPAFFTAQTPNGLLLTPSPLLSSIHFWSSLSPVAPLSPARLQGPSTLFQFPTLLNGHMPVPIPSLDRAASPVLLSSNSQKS
Particulars: protein: recombinant; tags: N-terminal GST; dsDNA, one strand shown. A digest of the protocol:
as §1

A further experiment deals with T7, FEV (Homo sapiens, UniProt Q99581 1-238).
T7 sequence: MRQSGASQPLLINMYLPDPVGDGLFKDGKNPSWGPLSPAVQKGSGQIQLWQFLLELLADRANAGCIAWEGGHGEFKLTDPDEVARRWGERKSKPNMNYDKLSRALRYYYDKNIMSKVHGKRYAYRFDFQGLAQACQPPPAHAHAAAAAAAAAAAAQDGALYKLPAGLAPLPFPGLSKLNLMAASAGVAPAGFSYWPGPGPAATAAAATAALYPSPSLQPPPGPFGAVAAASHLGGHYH
The note with it: protein: recombinant; tags: N-terminal GST; dsDNA, one strand shown. In a few lines:
as §1

The target of another experiment is ETV5 (Homo sapiens, UniProt P41161 1-510). Particulars: protein: recombinant; tags: N-terminal GST; dsDNA, one strand shown. A digest of the protocol: as §1
Another experiment has as its target HSF1 (Homo sapiens, UniProt Q00613 1-529). Particulars: protein: recombinant; tags: N-terminal GST; chain copies: 3; dsDNA, one strand shown. A digest of the protocol:
as §1

In the next experiment the target is T8, SPIC (Homo sapiens, UniProt Q8N5J4 1-248).
T8 sequence: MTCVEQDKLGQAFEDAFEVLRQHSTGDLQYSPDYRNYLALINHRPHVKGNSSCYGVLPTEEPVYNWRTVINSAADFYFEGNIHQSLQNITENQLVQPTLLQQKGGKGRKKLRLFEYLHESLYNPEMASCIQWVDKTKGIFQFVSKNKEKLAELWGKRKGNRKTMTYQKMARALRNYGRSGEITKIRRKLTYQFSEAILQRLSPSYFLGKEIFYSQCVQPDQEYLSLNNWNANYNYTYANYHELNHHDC
The note with it: protein: recombinant; tags: N-terminal GST; dsDNA, one strand shown. A digest of the protocol:
as §1

For the next experiment, the target named is ELF4 (Homo sapiens, UniProt Q99607 1-663). Particulars: protein: recombinant; tags: N-terminal GST; dsDNA, one strand shown. In a few lines:
as §1

The next experiment has as its target T9, ELK4 (Homo sapiens, UniProt P28324-2 1-405).
T9 sequence: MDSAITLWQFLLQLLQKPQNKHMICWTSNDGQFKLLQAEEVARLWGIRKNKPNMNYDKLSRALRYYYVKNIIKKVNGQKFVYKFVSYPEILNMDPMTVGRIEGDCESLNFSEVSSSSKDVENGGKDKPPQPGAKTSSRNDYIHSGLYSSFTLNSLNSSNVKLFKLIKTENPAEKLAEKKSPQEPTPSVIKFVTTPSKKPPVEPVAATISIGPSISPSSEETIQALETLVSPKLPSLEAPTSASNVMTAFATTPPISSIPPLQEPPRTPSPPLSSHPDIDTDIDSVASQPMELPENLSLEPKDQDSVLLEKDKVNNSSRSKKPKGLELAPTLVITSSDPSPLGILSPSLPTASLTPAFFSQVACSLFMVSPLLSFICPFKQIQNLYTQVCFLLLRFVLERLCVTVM
Particulars: protein: recombinant; tags: N-terminal GST; dsDNA, one strand shown. In a few lines:
as §1

The next experiment has as its target T10, ETV2 (Homo sapiens, UniProt O00321 1-342).
T10 sequence: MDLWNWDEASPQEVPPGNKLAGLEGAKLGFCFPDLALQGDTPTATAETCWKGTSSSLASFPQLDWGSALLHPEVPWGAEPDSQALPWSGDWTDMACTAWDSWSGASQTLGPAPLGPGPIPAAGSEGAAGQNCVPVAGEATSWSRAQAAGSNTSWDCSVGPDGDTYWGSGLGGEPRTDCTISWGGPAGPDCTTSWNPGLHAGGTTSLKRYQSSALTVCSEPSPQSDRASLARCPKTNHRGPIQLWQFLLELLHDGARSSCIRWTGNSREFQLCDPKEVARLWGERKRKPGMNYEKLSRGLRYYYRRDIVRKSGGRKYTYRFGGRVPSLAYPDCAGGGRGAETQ
Particulars: protein: recombinant; tags: N-terminal GST; dsDNA, one strand shown. In a few lines: as §1

Another experiment concerns the target T11, ELF3 (Homo sapiens, UniProt P78545 1-371).
T11 sequence: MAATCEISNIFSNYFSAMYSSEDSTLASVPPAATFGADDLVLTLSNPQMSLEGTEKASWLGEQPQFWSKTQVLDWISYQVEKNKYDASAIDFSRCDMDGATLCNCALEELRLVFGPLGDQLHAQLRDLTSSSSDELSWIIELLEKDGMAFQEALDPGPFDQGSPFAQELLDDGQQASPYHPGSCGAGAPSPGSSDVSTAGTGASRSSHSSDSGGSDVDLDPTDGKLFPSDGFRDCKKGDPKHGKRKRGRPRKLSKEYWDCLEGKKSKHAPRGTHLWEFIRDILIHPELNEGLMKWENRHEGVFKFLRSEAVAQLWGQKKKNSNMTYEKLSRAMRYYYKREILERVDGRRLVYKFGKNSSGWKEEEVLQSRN
The note with it: protein: recombinant; tags: N-terminal GST; dsDNA, one strand shown. A digest of the protocol: as §1

The next experiment concerns the target CRX (Homo sapiens, UniProt O43186 1-299). The note with it: protein: recombinant; tags: N-terminal GST; dsDNA, one strand shown. A digest of the protocol: as §1
Another experiment concerns the target ETV1 (Homo sapiens, UniProt P50549 1-477). The note with it: protein: recombinant; tags: N-terminal GST; dsDNA, one strand shown. A digest of the protocol:
as §1

Sequence of ETV5 (P41161 whole entry): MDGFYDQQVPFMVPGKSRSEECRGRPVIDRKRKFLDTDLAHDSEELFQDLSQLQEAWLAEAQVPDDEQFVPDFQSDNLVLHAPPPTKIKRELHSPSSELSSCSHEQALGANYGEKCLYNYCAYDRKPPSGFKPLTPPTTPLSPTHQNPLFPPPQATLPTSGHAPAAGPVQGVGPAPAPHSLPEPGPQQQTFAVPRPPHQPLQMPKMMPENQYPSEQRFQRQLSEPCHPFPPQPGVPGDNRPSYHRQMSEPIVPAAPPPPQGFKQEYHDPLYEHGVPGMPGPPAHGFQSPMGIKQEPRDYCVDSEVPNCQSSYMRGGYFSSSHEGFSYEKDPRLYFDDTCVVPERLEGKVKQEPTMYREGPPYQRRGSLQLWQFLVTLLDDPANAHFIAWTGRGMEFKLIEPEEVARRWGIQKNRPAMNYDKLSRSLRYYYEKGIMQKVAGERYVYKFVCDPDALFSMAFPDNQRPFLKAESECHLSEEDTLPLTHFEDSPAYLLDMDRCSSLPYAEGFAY
Sequence of SPIB (Q01892 whole entry): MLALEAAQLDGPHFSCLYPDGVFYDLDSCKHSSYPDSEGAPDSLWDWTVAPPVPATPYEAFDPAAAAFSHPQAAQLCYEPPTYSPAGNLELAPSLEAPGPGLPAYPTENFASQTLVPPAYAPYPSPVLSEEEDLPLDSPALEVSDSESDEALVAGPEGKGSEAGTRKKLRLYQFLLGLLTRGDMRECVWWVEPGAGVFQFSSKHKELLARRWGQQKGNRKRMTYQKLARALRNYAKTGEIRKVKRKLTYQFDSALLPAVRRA
Sequence of ELF1 (P32519 whole entry): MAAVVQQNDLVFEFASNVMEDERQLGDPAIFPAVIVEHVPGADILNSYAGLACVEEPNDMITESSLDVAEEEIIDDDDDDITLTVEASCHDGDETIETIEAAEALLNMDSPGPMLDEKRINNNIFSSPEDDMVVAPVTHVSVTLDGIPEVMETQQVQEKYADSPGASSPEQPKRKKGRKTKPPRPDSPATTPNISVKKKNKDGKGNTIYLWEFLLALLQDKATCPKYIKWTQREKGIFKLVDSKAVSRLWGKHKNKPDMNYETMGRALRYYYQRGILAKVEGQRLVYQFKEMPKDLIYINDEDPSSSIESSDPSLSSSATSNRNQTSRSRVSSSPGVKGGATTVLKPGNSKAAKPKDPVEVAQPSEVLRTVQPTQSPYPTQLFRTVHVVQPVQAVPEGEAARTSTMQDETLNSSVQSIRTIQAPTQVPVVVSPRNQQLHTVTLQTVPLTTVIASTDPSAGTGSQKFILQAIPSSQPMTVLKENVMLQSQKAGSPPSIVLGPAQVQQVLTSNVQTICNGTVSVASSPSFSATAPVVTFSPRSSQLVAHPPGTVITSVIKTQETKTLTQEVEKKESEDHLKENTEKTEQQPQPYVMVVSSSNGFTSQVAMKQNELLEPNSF
Sequence of ETV1 (P50549 whole entry): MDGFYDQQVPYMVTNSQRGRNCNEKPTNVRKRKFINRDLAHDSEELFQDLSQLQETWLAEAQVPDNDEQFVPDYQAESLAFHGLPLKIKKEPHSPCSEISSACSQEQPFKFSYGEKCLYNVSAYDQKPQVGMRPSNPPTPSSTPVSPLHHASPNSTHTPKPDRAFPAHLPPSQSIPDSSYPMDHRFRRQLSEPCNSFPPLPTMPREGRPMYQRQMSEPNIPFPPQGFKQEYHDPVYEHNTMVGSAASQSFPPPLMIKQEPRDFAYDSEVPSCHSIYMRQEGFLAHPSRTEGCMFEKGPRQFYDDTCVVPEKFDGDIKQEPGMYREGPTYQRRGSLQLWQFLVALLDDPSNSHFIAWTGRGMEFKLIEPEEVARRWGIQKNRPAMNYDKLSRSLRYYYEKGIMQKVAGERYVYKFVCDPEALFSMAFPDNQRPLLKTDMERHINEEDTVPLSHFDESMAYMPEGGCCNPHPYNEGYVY
Sequence of HSF1 (Q00613 whole entry): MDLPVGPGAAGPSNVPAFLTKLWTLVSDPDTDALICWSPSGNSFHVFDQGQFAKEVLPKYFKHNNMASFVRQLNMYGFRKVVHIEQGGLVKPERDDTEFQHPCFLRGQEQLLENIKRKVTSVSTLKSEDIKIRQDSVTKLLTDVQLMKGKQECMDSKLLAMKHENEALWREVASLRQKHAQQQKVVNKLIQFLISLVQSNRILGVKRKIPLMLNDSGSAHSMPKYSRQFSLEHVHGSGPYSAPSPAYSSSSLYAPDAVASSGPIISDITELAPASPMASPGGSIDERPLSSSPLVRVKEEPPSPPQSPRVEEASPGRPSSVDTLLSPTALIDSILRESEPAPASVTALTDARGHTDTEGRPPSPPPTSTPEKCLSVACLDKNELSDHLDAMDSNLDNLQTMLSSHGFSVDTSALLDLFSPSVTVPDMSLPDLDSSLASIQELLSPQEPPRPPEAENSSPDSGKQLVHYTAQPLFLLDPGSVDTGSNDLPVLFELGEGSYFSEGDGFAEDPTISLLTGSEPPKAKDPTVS
Sequence of CRX (O43186 whole entry): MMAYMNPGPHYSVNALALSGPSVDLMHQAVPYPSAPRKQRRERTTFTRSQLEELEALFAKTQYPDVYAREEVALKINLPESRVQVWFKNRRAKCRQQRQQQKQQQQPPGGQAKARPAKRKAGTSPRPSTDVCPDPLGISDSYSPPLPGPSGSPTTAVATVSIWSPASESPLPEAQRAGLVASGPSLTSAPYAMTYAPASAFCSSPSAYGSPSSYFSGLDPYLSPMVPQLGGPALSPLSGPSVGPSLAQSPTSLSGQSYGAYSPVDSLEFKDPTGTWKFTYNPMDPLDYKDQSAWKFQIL
Sequence of ELF4 (Q99607 whole entry): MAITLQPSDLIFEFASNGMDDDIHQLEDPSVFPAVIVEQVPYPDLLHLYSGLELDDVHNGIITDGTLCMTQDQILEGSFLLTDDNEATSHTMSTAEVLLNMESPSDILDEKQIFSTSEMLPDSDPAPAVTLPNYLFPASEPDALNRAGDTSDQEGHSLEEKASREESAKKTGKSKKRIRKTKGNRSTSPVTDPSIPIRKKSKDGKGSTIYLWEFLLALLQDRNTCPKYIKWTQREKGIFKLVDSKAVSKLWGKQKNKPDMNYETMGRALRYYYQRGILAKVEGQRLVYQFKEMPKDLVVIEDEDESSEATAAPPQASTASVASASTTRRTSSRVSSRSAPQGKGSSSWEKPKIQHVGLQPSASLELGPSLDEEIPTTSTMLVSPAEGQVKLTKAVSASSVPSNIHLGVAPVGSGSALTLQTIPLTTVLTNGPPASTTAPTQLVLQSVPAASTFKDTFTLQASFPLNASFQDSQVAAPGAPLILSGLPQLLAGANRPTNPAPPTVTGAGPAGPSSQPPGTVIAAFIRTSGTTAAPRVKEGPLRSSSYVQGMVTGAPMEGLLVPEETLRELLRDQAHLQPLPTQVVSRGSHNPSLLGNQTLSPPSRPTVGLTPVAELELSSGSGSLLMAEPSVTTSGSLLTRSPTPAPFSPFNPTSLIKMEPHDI

As to TTCCCT, the binding signal in the experiment with FLI1 was 1.81 fold enrichment (6-mer frequency, TF over GST control); in the experiment with ELK1 it was 1.67 fold enrichment (6-mer frequency, TF over GST control); with GABPA it was 1.72 fold enrichment (6-mer frequency, TF over GST control); with ERG it was 1.72 fold enrichment (6-mer frequency, TF over GST control); in the experiment with ELF1, 1.68 fold enrichment (6-mer frequency, TF over GST control); with EHF it was 1.68 fold enrichment (6-mer frequency, TF over GST control). Besides, the binding signal is 2.23 fold enrichment (6-mer frequency, TF over GST control) with SPI1; 1.9 fold enrichment (6-mer frequency, TF over GST control) with SPIB; 1.8 fold enrichment (6-mer frequency, TF over GST control) in the experiment with ELK3; 1.64 fold enrichment (6-mer frequency, TF over GST control) in the experiment with FEV; 1.69 fold enrichment (6-mer frequency, TF over GST control) with ETV5; 1.52 fold enrichment (6-mer frequency, TF over GST control) with HSF1. The binding signal in the experiment with SPIC was 1.84 fold enrichment (6-mer frequency, TF over GST control); in the experiment with ELF4 it was 1.79 fold enrichment (6-mer frequency, TF over GST control); with ELK4 it was 1.65 fold enrichment (6-mer frequency, TF over GST control); in the experiment with ETV2 it was 1.62 fold enrichment (6-mer frequency, TF over GST control); with ELF3, 1.57 fold enrichment (6-mer frequency, TF over GST control); with CRX, 1.31 fold enrichment (6-mer frequency, TF over GST control). Moreover, in the experiment with ETV1, the binding signal is 1.68 fold enrichment (6-mer frequency, TF over GST control).
